# The list is not random: actives were taken first. Their share in the collection is about 4.5%.
# hgDAF-12 ag: H. glycines DAF-12 receptor agonists, primary screen, cell-based, luminescence, HEK293, GAL4 fusion, UAS-luciferase | Nuclear hormone receptor DAF-12 (Heterodera glycines), GAL4 fusion | HEK293 GAL4-hgDAF12 UAS-luciferase reporter, agonist luminescence; normalized to butyrate control | activation, % at 6.8 µM | 370,000 tested, 1.8% active;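 active = activation above a cutoff set at the mean of all screened compounds plus 3 SD, cut at about 10% in these data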;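 note: 0% = DMSO wells and 100% = sodium butyrate wells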
# GAA850 FXN act: FXN promoter activators, primary screen, cell-based, luciferase luminescence, HEK293 lucGAA850; HEK293 lucGAA850 FXN promoter luciferase reporter, 24 h; percent of 10 µM SAHA response; activation, % at 6 µM; 360,000 tested, 0.56% active; AID 540364, 2011;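 active = activation above the average of all compounds screened plus 3 SD, cutoff fixed separately per campaign, cut at about 7.5% in these data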;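 note: 0% = DMSO wells and 100% = 10 µM SAHA wells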
# DAX1 inh-1: DAX1 (NR0B1) inhibitors on StAR promoter, primary screen, cell-based, luminescence, SF-1 (NR5A1), full-length DAX-1; HEK293T StAR-luciferase reporter, SF-1/DAX-1 repression relief; inhibition, % at 6.8 µM; 370,000 tested, 1.1% active; AID 652010, 2013;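 active = inhibition above the mean over all tested compounds plus 3 SD, cut at about 3.6% in these data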;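 note: 0% = DAX-1 cells with DMSO and 100% = cells lacking DAX-1 with DMSO; higher inhibition means more luminescence from relief of DAX-1 repression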
# ssDAF-12 act: S. stercoralis DAF-12 nuclear receptor activators, primary screen, cell-based, luminescence, HEK293, GRIP1 co-expression, lit1-tk-luc; Nuclear hormone receptor DAF-12 (Strongyloides stercoralis); HEK293 ssDAF-12/GRIP1 lit1-tk-luc reporter; % of 3 µM dafachronic acid response; activation, % at 6.8 µM; 370,000 tested, 1% active; AID 652126, 2013;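 active = activation above the mean over all tested compounds plus 3 SD, cut at about 0.9% in these data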;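 note: 0% = DMSO-only wells and 100% = 3 µM delta7-dafachronic acid wells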
# hcDAF12 agonist: H. contortus DAF-12 nuclear receptor activators, primary screen, cell-based, luminescence, HEK293, lit1-tk-luc reporter | HEK293 hcDAF-12 lit1-tk-luc reporter; 0% DMSO, 100% Δ7-dafachronic acid | AID 652067, 2013 | 370,000 tested, 1.4% active | activation, % at 6.8 µM;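 active = activation above the mean of all tested compounds plus 3 SD, cut at about 5.5% in these data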;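 note: 100% = response to 3 µM Δ7-dafachronic acid high control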
# DAX1 inh-2: DAX1 (NR0B1) inhibitors, primary screen, cell-based, HEK293, Gal4-DAX1, luciferase luminescence; HEK293 Gal4-DAX1 luciferase reporter; inhibition, % at 6.75 µM; 340,000 tested, 0.99% active; AID 504766, 2011;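 active = inhibition above the mean over all tested compounds plus 3 SD, cut at about 4.2% in these data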;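 note: 0% = DAX1-transfected cells with DMSO and 100% = empty-vector control cells with DMSO; inhibition shows as a rise in luminescence from relieved DAX1 repression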
# Target sequence (P51843 207-470 limits assumed): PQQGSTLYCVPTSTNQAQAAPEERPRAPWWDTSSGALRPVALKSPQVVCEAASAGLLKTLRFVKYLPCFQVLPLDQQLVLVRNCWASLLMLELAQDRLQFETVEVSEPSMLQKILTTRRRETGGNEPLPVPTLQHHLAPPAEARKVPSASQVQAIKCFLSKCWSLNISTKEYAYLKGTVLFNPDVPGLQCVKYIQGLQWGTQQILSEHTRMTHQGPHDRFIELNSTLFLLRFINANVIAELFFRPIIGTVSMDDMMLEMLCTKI
# GAA30 FXN cntr: GAA30 FXN promoter activators, confirmation, counter-screen for GAA850 frataxin promoter activator project, cell-based, luminescence, HEK293, lucGAA30, triplicate; activation, % at 6 µM; shares compounds with GAA850 FXN act; 1,900 tested, 66% active; HEK293 lucGAA30 FXN promoter luciferase, 24 h; DMSO = 0%, 5 µM ipriflavone = 100%;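 active = mean activation above the mean of solvent-only control wells plus 3 SD, cut at about 22% in these data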;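 note: counterscreen of GAA850 promoter hits where activity marks nonselective or luminescence artifacts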
# GAA850 confirm: FXN GAA850 promoter activators in reporter cells, confirmation, cell-based, luminescence, HEK293 lucGAA850, triplicate; shares compounds with GAA850 FXN act; HEK293 lucGAA850 FXN promoter luciferase reporter, 24 h; 100% = activation by SAHA; activation, % at 6 µM; 1,900 tested, 86% active; AID 588351, 2011;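 active = mean activation above a set limit taken from the primary screen, cut at about 8% in these data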;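 note: 0% = DMSO wells and 100% = 10 µM SAHA wells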
# Numbers without * were called inactive; x = no result shown.
SMILES,hgDAF-12 ag,GAA850 FXN act,DAX1 inh-1,ssDAF-12 act,hcDAF12 agonist,DAX1 inh-2,GAA30 FXN cntr,GAA850 confirm
O=C(Nc1ccccc1N1CCN(c2ccccc2)CC1)c1ccccc1F,4,0,0,-1,1,-1,x,x
COc1ccc(Cl)cc1CC1(C)C(=O)Nc2ccc(-c3ccccc3OC)cc21 (stereo unspecified),-1,12*,0,-2,-2,x,33*,12*
O=C(C(Cc1ccccc1)NS(=O)(=O)c1cccc2cccnc12)N1CCc2ccccc21 (stereo unspecified),7,13*,1,0,3,3,24*,9.1*
Cc1cc(Br)ccc1NC(=O)CNC(=O)Cn1ncc(Cl)c(Cl)c1=O,-2,8.7*,0,-1,-1,3,1,-16
COc1ccc(N2C(=O)N3[C@H](c4ccc(Cl)cc4)[C@@H]4C(=O)N(C5CCCCC5)C(=O)[C@@H]4[C@]3(C)C2=O)cc1,0,14*,0,-1,1,-1,9,5
COc1ccc2nc3cc(Cl)ccc3c(Nc3cc(CN4CCCC4)c(O)c(CN4CCCC4)c3)c2n1,-6,-7,4.3*,0,2,x,x,x
CC(C)Cc1ccc(C(C)C(N)=NCCc2ccccc2)cc1 (stereo unspecified),-4,11*,0,-1,2,0,-22,36*
COc1ccc(C2=CC(=O)N(Nc3ccccc3)C2=O)cc1,3,8.2*,-1,-1,-2,x,25*,11*
O=C(O)CC(NC(=O)c1ccccc1NC(=O)c1ccccc1)C(=O)O (stereo unspecified),-2,1,1,-1,0,1,x,x
C#CCNC(=O)C[C@H]1C[C@@]2(C(=O)OC)C(=C[C@H](C(C)C)O[C@@H]2C2CC2)N(Cc2ccc(Cl)cc2Cl)C1=O,3,x,-1,-1,1,x,x,x
COC(=O)C1CN(Cc2ccc(OC)cc2)CCS(=O)(=O)N1Cc1cn(Cc2ccc(C)cc2)nn1 (stereo unspecified),1,x,-1,-1,-1,x,x,x
Cc1[nH]c2ccccc2c1C(=O)/C=C/c1ccccc1Cl,5,7.7*,0,-1,1,0,117*,44*
CCN(CC)c1ccc(/C=N\NC(N)=O)cc1,-6,-3,-1,-1,-3,-1,x,x
Nc1nc(SCc2ccc(Cl)cc2Cl)ns1,3,7.9*,0,-2,0,1,50*,15*
N#Cc1ccc(Nc2nc(NCc3ccccc3)nc3ccsc23)cc1,0,9.5*,-3,-1,-2,x,33*,13*
COc1ccc(C(=O)N/N=C(\C)CC(=O)Nc2ccc3ccccc3c2)c(OC)c1,4,2,3,0,1,1,x,x
Cc1ccc(C(=O)Nc2ncc([N+](=O)[O-])s2)cc1,-8,-10,-1,-2,-3,-6,x,x
CCNC(=O)N(C)[C@H]1C[C@@H](c2ccccc2)N(C(C)=O)C[C@H]1CO,0,x,1,0,2,x,x,x
COc1ccc(CCN(C)C(=O)CCc2nnc(-c3ccccc3)o2)cc1OC,11*,9.3*,1,0,4,2,110*,31*
Cc1ccc(C(=O)Nc2ncc(Cc3ccc(SC(F)F)cc3)s2)cc1,-2,7.6*,-2,-1,-2,2,-12,37*
Cn1nc(N)c2ncc(-c3ccc(Cl)cc3)nc21,11*,9.7*,1,-1,1,4,99*,30*
COc1ccc(-c2[nH]c(-c3ccc(Cl)cc3)nc2SCC(=O)Nc2nccs2)cc1,-1,19*,1,-1,1,1,9,8.9*
CCN(CC)C(=O)CN1C(=O)C2CCCCN2C(=O)c2ccccc21 (stereo unspecified),3,x,0,-1,-3,x,x,x
COC(=O)CN1C(=O)C(C)=C(c2ccc(C)cc2)S1(=O)=O,0,13*,0,-1,-1,0,26*,8.2*
O=C(N/N=C/c1ccccn1)c1cc([N+](=O)[O-])cc([N+](=O)[O-])c1,-4,14*,-1,-1,-2,-2,-82,-17
SMILES,hgDAF-12 ag,GAA850 FXN act,DAX1 inh-1,ssDAF-12 act,hcDAF12 agonist,DAX1 inh-2,GAA30 FXN cntr,GAA850 confirm
Cn1c(CS(=O)Cc2c(Cl)cccc2Cl)nnc1SCc1c(Cl)cccc1Cl (stereo unspecified),-3,10*,1,-1,-2,-1,25*,9.3*
O=C(OC12CCCN(C1)/C(=C/c1cccnc1)C2)c1cccc(F)c1 (stereo unspecified),-3,x,-2,-2,-3,x,x,x
COc1ccc(C2CC(c3ccc(OC)c(OC)c3)=NN2S(C)(=O)=O)cc1 (stereo unspecified),13*,8.2*,2,0,4,4.6*,105*,40*
O=C(C(=O)N1CCC(CNC(=O)C2COc3ccccc3O2)CC1)c1cccs1 (stereo unspecified),2,x,-1,-1,-2,x,x,x
C/C(=N\NC(=O)C(c1ccccc1)c1ccccc1)c1ccccn1,-7,9.6*,-3,-2,-5,0,-119,-35
Cc1ccc(S(=O)(=O)N2CCCC(C(=O)Nc3c(C)n(C)n(-c4ccccc4)c3=O)C2)cc1 (stereo unspecified),-3,x,-1,-1,-2,x,x,x
CC(=O)Nc1ccc2nsnc2c1,1,0,-1,-2,0,x,x,x
Cc1cccc(C)c1NC(=O)c1nc(S(=O)(=O)Cc2ccccc2)ncc1Cl,-9,8.2*,-4,-1,-4,-4,-36,20*
CC(NCCN(C)C)C(=O)C12CC3CC(CC(C3)C1)C2 (stereo unspecified),3,0,0,0,-1,-1,x,x
CCC(C(N)=NCCc1ccc(OC)c(OC)c1)c1ccccc1 (stereo unspecified),-1,2,0,-1,4,0,x,x
Cc1nn(CC(=O)Nc2ccc3c(c2)OCO3)c(C)c1Cl,2,1,-1,-1,-1,0,x,x

# Source: PubChem BioAssay
